Inconclusive results are not listed. Active and inactive are the calls of the source. Calls follow the shape of the dose curve; as a rule, active = well fitted curve in the direction sought with a large enough effect; inconclusive = small, poorly fitted or top-dose-only effect, or another doubt; inactive = no such curve, though single readings can be large; an effect the other way counts as inactive or inconclusive.
Columns and labels:
[1] = qHTS to identify inhibitors of the type 1 interferon - major histocompatibility complex class I in skeletal muscle: primary screen against the NCATS LOPAC collection (AID 1347405);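 also: lytic HiBiT luminescence reporting HLA-B protein level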
Outline: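 Luminescence from HiBiT fused to endogenous HLA-B in CRISPR-engineered human myoblasts served as the read-out. Cells received 4.0 ng/ml IFN-beta plus compound (seven concentrations, 1:4.3 steps, highest 46 uM final) for 24 hrs before lytic detection.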

[2] = qHTS for ATAD5 Antagonist screened against the NCATS CANVASS Library (AID 1347370);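 also: HEK293T cells carrying an ATAD5 luciferase reporter co-treated with 10 µM 5-fluorouridine; series mostly up to about 46 µM; nearly all actives have a fitted effect of over 65% in size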
Outline: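 HEK293T cells with stably integrated ATAD5-luciferase reporter, 2000/well, 5 h attachment; compounds plus 10 µM 5-fluorouridine, 16 h at 37 °C. Luciferase luminescence read, with CellTiter-Fluor viability read first.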

[3] = J3T Cancer Cell Toxicity qHTS against the NCATS CANVASS Library (AID 1347371);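 also: J3T is a canine glioma cancer cell line seeded at 500 cells per well; series mostly up to about 46 µM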
Outline: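 Cells plated at 500 per well, compounds pin-transferred, plates incubated 72 hr at 37C, then CellTiterGlo added and luminescence read to measure ATP content.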

[4] = molecular target: Nuclear receptor subfamily 1 group I member 3 (Homo sapiens) (UniProt Q14994); assay: qHTS for Constitutive Androstane Receptor (CAR) Antagonist screened against the NCATS CANVASS Library (AID 1347372);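 also: cells stimulated with 50 nM CITCO agonist so inhibition reflects antagonism; series mostly up to about 46 µM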
Outline: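 HepG2 cells stably carrying hCAR and a CYP2B6-2.2kb luciferase reporter were exposed to compounds plus 50 nM CITCO for 24hr at 37C. CAR activity was read by ONE-Glo luminescence, with viability measured first by CellTiter-Fluor.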

[5] = molecular target: Nuclear receptor subfamily 1 group I member 3 (Homo sapiens) (UniProt Q14994); assay: qHTS for Constitutive Androstane Receptor (CAR) Agonist screened against the NCATS CANVASS Library (AID 1347373);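 also: every well also contained 1.5 µM PK11195 alongside the test compound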
Outline: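 HepG2-hCAR-CYP2B6 cells, 2500/well, attached 4hr; cpd + PK11195 1.5uM final; 24hr 37C 5% CO2. CellTiter-Fluor viability read, then ONE-Glo luminescence for CAR activation.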

[6] = 10-beta competent E. coli microbial cell viability qHTS against the NCATS CANVASS Library (AID 1347376); also: series mostly up to about 46 µM
Outline: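 E. coli 10-beta, 0.2 OD; cpds 11-pt; o/n 37C, 5% CO2; BacTiter-Glo 20 min RT; luminescence (ATP) = viable cells. Daunomycin ctrl.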

[7] = qHTS for H2AX Agonists against the NCATS CANVASS Library (AID 1347378)
Outline: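 CHO-K1 cells (1000/well, overnight at 37C) exposed to compounds at several concentrations for 3 hr at 37C, 0.76% DMSO final. Lysates read by TR-FRET (phospho-H2AX S139 Eu-cryptate antibody / H2AX-d2 antibody) after 24 hr at room temperature; 665/615 nm ratio.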

[8] = qHTS for Inflammasome Signaling Inhibitors: IL-1-beta AlphaLISA screen against the NCATS CANVASS Library (AID 1347379);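 also: human THP-1 cells primed with LPS then triggered with ATP; secreted IL-1B measured as AlphaLISA emission at 615 nm; lower signal means less IL-1B release which is the wanted effect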
Outline: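 THP-1 cells pretreated 1 hr with compound (up to 57.5 uM final), then stimulated with LPS (250 ng/mL final) and ATP (1.25 mM final). Secreted IL-1B measured by AlphaLISA after 16 hr; glyburide as positive control.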

[9] = qHTS for Antimalaria activity screened against the NCATS CANVASS Library (AID 1347380);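 also: Plasmodium falciparum strain Dd2 asexual parasites grown in red blood cells; series mostly up to about 29 µM; nearly all actives have a fitted effect of over 40% in size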
Outline: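 Dd2 strain, infected erythrocytes 2.5% Hct final / 0.3% parasitemia. 11-pt qHTS titration, 72 h, 37C, 5% O2, 5% CO2. Lysis buffer + SYBR Green, 18 h, fluorescence 485/535 nm.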

[10] = Inflammasome Signaling qHTS Counterscreen: IL-1-beta AlphaLISA counterscreen against the NCATS CANVASS Library (AID 1347381);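 also: cell-free check with purified IL-1β in medium and no THP-1 cells; series mostly up to about 57 µM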
Outline: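 Cell-free interference check: compounds added to medium spiked with 4 pg purified IL-1β. Anti-IL-1β acceptor beads (6 ug/mL) with 0.6 nM biotinylated antibody added for 1 h at RT, then streptavidin donor beads (24 ug/mL) for 30 min in the dark. AlphaLISA read at 680/615 nm.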

[11] = Cytotoxicity qHTS for assessment of Hepg2 cells membrane integrity screened against the NCATS CANVASS Library (AID 1347387)
Outline: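 qHTS, 11-pt conc. series, 0.59 nM - 46 uM final; HepG2 2000 cells/well, overnight attachment; 5 hr compound exposure 37C/5% CO2; CytoTox-ONE, 10 min RT; fluorescence ex560/em590 = LDH from damaged membranes.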

[12] = qHTS assay for small molecule disruptors of mitochondrial membrane potential screened against the NCATS CANVASS Library (AID 1347389); also: series mostly up to about 46 µM; nearly all actives have a fitted effect of over 60% in size
Outline: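 HepG2, 2,000 cells/well, attached overnight; compound 1 hr, 37C, 5% CO2; Mito-MPS dye 30 min, 37C; fluorescence 535 nm (monomer) and 590 nm (aggregate); decreased 590/535 ratio = depolarization.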

[13] = Secretion counterscreen for inhibitors of the SERCaMP assay screened against the NCATS CANVASS Library (AID 1347390);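 also: light from luciferase secreted into medium read as a measure of general secretion; series mostly up to about 77 µM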
Outline: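 SH-SY5Y cells with constitutively secreted GLuc reporter, 1000 cells/well, treated 20 h at 37C with compounds at 0.001 - 77 uM final; secreted luciferase read as luminescence after coelenterazine; Brefeldin A as positive control.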

[14] = qHTS for activators of Nrf2/ARE signaling pathway screened against the NCATS CANVASS Library (AID 1347391); also: nearly all actives have a fitted effect of over 60% in size
Outline: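 Plate ARE-bla HepG2 cells at 2000/well and let them settle 5 h. Pin-transfer compounds in DMSO, incubate 16 h at 37C. Load CCF4 for 2 h at room temperature and read blue/green fluorescence.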

[15] = qHTS for activators of dead-cell proteases activity screened against the NCATS CANVASS Library (AID 1347392);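 also: luminescence from protease leaking out of membrane-damaged cells cleaving impermeant substrate; rising signal means more cytotoxicity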
Outline: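 HepG2 cells (2000/well) attached 18 h at 37C, then exposed 5 h to compounds (11-point qHTS). Dead-cell protease activity read as luminescence from cell-impermeant AAF-aminoluciferin substrate after 15 min at room temperature.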

[16] = qHTS for inhibitors of ER calcium dysfunction: SERCaMP assay screened against the NCATS CANVASS Library (AID 1347393);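 also: series mostly up to about 77 µM; lower secreted reporter signal means inhibitor of ER calcium depletion; nearly all actives have a fitted effect of over 40% in size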
Outline: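 qHTS in SH-SY5Y reporter cells: 16 h compound pretreatment, 4 h thapsigargin, then secreted Gaussia luciferase measured by luminescence.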

[17] = Vero-766 cells viability qHTS against the NCATS CANVASS Library: Counterscreen for Zika virus inhibition assay (AID 1347394); also: series mostly up to about 46 µM; nearly all actives have a fitted effect of over 60% in size
Outline: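 Vero 766 cells (1000/well), without Zika virus, were exposed to compounds for 72 h at 37C. Viability was measured by CellTiter Glo luminescence. Media-only wells served as 100% inhibition.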

[18] = qHTS for inhibitors of Wild type Zika virus screened against the NCATS CANVASS Library (AID 1347396);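 also: ATP luminescence of surviving cells so rescue from viral cell killing; series mostly up to about 46 µM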
Outline: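 Vero 766 cells, 1000/well, o/n attach; cpds pin-transferred (11-pt qHTS); WT Zika added; 72 h, 37C, 5% CO2; CellTiter Glo lumi. Uninfected + vehicle = 100% inhibition.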

[19] = Viability qHTS for inhibitors of the SERCaMP assay screened against the NCATS CANVASS Library (AID 1347400); also: series mostly up to about 92 µM; nearly all actives have a fitted effect of over 70% in size
Outline: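 SH-SY5Y SERCaMP MJH297 cells, 1000/well; 4 h settle, 37C/5% CO2; pin-transferred cpds; 48 h; CellTiter-Glo lum. Pos ctrl bortezomib 0.0001 - 4.6 uM.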

[20] = Redox Reaction Profiling qHTS: Assay Interference Panel against the NCATS CANVASS Library (AID 1347401)
Outline: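 Resazurin (5 uM) conversion to resorufin measured with 200 uM DTT in 50 mM HEPES pH 7.3, 50 mM NaCl. Compounds tested in 11-point qHTS series. Fluorescence (ex 525/em 598 nm) read before and after 15 min dark incubation.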

Chain of Nuclear receptor subfamily 1 group I member 3 (Homo sapiens) (Q14994 whole entry, looked up): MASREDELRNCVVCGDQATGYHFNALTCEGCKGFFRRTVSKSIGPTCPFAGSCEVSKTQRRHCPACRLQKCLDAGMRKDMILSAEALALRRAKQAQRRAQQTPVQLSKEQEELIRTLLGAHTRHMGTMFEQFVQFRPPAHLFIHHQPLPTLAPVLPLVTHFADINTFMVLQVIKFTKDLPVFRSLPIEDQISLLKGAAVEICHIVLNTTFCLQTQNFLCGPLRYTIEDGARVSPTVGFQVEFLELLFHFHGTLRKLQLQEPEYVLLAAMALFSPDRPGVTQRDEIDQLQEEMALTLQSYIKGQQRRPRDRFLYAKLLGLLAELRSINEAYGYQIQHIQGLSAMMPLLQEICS

With `Nc1cc(Cl)c(NC2=NCCN2)c(Cl)c1` the outcome [1] was “inactive”.
In the case of `C[N+]1(CCCCC[N+]2(C)CCCC2)CCCC1`, the outcome [1] is reported as “inactive”.
With `CC(C)COC(=O)OCN1C(=O)CN(CCN2CC(=O)N(COC(=O)OCC(C)C)C(=O)C2)CC1=O` the outcome [1] was “inactive”.
For `CC(CCc1ccccc1)NCC(O)c1ccc(O)c(C(N)=O)c1` (stereo not drawn), the outcome [1] was “inactive”.
In the case of `CCCn1c(=O)[nH]c(=O)c2[nH]cnc21`, the outcome [1] is reported as “inactive”.
For `CN1C2CCC1CC(OC(=O)c1c[nH]c3ccccc13)C2` (stereo not drawn), the outcome [1] was “inactive”.
For `CCCC1O[C@@H]2C[C@H]3[C@@H]4CCC5=CC(=O)C=C[C@]5(C)[C@H]4[C@@H](O)C[C@]3(C)[C@]2(C(=O)CO)O1` (stereo partly drawn), the outcome [1] was “inactive”.
In the case of `N[C@H](CO)C(=O)O`, the outcome [1] is reported as “inactive”.
In the case of `C1CCc2nnnn2CC1`, the outcome [1] is reported as “inactive”.
With `O=C1CCC(c2ccc(-n3ccnc3)cc2)=NN1` the outcome [1] was “inactive”.
For `CNCCC(Oc1ccccc1C)c1ccccc1` (stereo not drawn), the outcome [1] was “inactive”.
With `Oc1ccc(O)cc1` the outcome [1] was “inactive”.
In the case of `O=C(O)c1cc2cc(Cc3cccnc3)ccc2o1`, the outcome [1] is reported as “inactive”.
In the case of `CC[C@H](C)C(=O)O[C@H]1CCC=C2C=C[C@H](C)[C@H](CC[C@@H]3C[C@@H](O)CC(=O)O3)[C@H]21`, the outcome [1] is reported as “inactive”.
With `CN1CCC[C@@H]1c1cccnc1` the outcome [2] was “inactive”, the outcome [3] was “inactive” and the outcome [4] was “inactive”. For the same compound, the outcome [5] was “inactive”, the outcome [6] was “inactive” and the outcome [7] was “inactive”. The outcome [8] was “inactive”, the outcome [9] was “inactive” and the outcome [10] was “inactive”. The outcome [11] was “inactive”, the outcome [12] was “inactive” and the outcome [13] was “inactive”. The outcome [14] was “inactive”, the outcome [15] was “inactive” and the outcome [16] was “inactive”. For the same compound, the outcome [17] was “inactive”, the outcome [18] was “inactive” and the outcome [19] was “inactive”. The outcome [20] was “inactive”.
With `CCC(NC(C)C)C(O)c1ccc(O)c(O)c1` (stereo not drawn) the outcome [1] was “inactive”.
In the case of `CC(=O)O[C@H]1C[C@@H]2CC[C@@H]3[C@H](CC[C@@]4(C)[C@H]3C[C@H]([N+]3(C)CCCCC3)[C@@H]4OC(C)=O)[C@@]2(C)C[C@@H]1[N+]1(C)CCCCC1`, the outcome [1] is reported as “inactive”.
With `N[C@@H](Cc1cnc[nH]1)C(=O)O` the outcome [1] was “inactive”.
For `COC(=O)[C@H]1[C@H]2C[C@H]3c4[nH]c5ccccc5c4CCN3C[C@H]2CC[C@@H]1O`, the outcome [1] was “inactive”.
For `CC1(C)CCC(NC(=O)[C@@H](N)CCC(=O)O)CC1`, the outcome [1] was “inactive”.

— PubChem BioAssay (NCATS)
